Experiments:
Experiment in all cases: PBM binding z-score (relative to random genomic background probes); higher = stronger binding; sequences stand for … in GC…GCGATTGACAGCGTAGAATGAAGG
[1] = test system: RARb homodimer (NR concentration 270 nM)
Method in brief: (§1)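 Probes were double-stranded and carried 34-nt variable regions with direct-repeat seeds, single-nucleotide variants, half-site ablations and random human genomic background sequences, printed on custom Agilent 4×180K protein-binding microarrays. Arrays were incubated 1 h with ligand-free nuclear receptor dimers in PBS pH 7.4, 2% milk, 0.02% Triton X-100, 1 mM DTT, 0.2 mg/mL BSA and 0.4 mg/ml salmon testes DNA. Antibodies against each partner (one per run) detected binding, and scanned fluorescence was regression-normalized. Binding z-scores use the random background probes as reference.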

[2] = test system: RARg:RXRa (NR concentration 270 nM, RXRa partner concentration 90 nM)
Method in brief: as §1

[3] = test system: RARg homodimer (NR concentration 270 nM)
Method in brief: as §1

[4] = test system: RXRa DBDmut IVT, anti-RXR (DBD mutation: RXRa K156A/R161A, NR concentration 90 nM)
Method in brief: as §1

[5] = test system: RXRa homodimer (NR concentration 180 nM)
Method in brief: as §1

[6] = test system: THRa:RXRa (NR concentration 90 nM, RXRa partner concentration 90 nM)
Method in brief: as §1

[7] = test system: THRa homodimer (NR concentration 90 nM)
Method in brief: as §1

[8] = test system: VDR homodimer (NR concentration 270 nM)
Method in brief: as §1

| Sequence | PBM binding z-score [1] | PBM binding z-score [2] | PBM binding z-score [3] | PBM binding z-score [4] | PBM binding z-score [5] | PBM binding z-score [6] | PBM binding z-score [7] | PBM binding z-score [8] |
| --- | --- | --- | --- | --- | --- | --- | --- | --- |
| GCTGCTAGATCAGGTTGGTCAGCTAACGGGTACG | -0.151 | -0.607 | -0.66 | -0.411 | -0.416 | -0.611 | -0.864 | 0.19 |
| AGACAAAGTTCACTAGGTAACGTAAGATTCAGCT | 3.8 | 4.72 | 5.53 | 4.31 | 3.69 | 2.09 | -0.00149 | 3.48 |
| CCTAGCAGGACAGGGTCACTCAAGCATTTCGCTT | 2.77 | 3.14 | 2.23 | 1.06 | 3.54 | 3.19 | 1.44 | 1.5 |
| AGAACGAGGGCACGCTGGGTTGATAGCAGAGTAG | 1.28 | 2.01 | 2.36 | 1.87 | 1.56 | 2.5 | 0.224 | 2.08 |
| CGTCCAAGGTCAGCAGGTCAGGGAAAGCGACGTG | 5.01 | 6.64 | 7.24 | 2.62 | 5.64 | 3.84 | 2.59 | 1.53 |
| CCTAGCAGGCCAACCTGGGTCACTCAAGGCTTGA | 2.56 | 1.54 | 2.02 | -0.209 | 1.23 | 3.63 | 0.233 | -0.163 |
| ATCTGTAGGTAAAGATAGTTCAGTGAATGCAAAT | 0.933 | 0.435 | 0.657 | -0.108 | 0.326 | 0.527 | -0.0674 | 0.568 |
| CCGACTGCGGCAGAAAGGTTACCATACCATCCGG | 1.92 | 0.857 | 0.647 | -0.0879 | 1.57 | 1.02 | 0.00107 | -0.0446 |
| CCTTACGAGTCACGAGGTTATAGCACGACGAGCG | 1.11 | 1.27 | 1.04 | 0.554 | 1.8 | 1.9 | 1.19 | 1.26 |
| ATCTCTAGGTAAAAGTTCAGTGATTCCCGAGGAT | 2.44 | 1.69 | 2.11 | 0.773 | 1.47 | 1.2 | 0.435 | 1.8 |
| GGAACGAGGGCAAGTTGATACCAGAGTTTGATGG | 1.43 | 1.53 | 2.1 | 2.56 | 1 | 1.31 | -0.003 | 2.05 |
| ACTAGCAGGCCAATGGTCACTCAAGATTAGTCCG | 0.496 | 0.131 | 0.545 | -0.107 | 0.0416 | -0.312 | -0.672 | -0.707 |
| ACAGACAGGTGATGAAGGTAACTCCGGCTATCAT | 0.376 | 0.136 | 0.355 | -0.394 | 0.346 | 0.328 | 0.183 | -0.00954 |
| GGAACGAGGGCAAAGTTGCTAGCATCTGTCGACG | 1.09 | 1.27 | 1.73 | 2.63 | 1.07 | 0.852 | -0.505 | 1.46 |
| AGAATAAGGTTATACGTAGATCAGGGAAGAAAGT | 0.925 | 1.78 | 1.25 | 1.2 | 1.89 | 2.41 | 0.789 | 0.657 |
| CCTACTGGGCCATTTAGAGGTCATTGATCATATG | 3.87 | 4.06 | 2.72 | 1.45 | 3.21 | 3.31 | 1.7 | 3.36 |
| ACTTACGGGTCATCGAGGTTATAGCACGCGTATA | 3.64 | 5.43 | 4.96 | 2.98 | 6.18 | 4.03 | 1.28 | 4.26 |
| ACTAGCAGGCCAAGTTTTGGTCACTCAAACAAAG | 0.74 | 0.448 | 0.546 | -0.286 | -0.0235 | 0.0291 | -0.326 | -0.447 |
| ACGAGCAGGCCAAGGGTCACTCAAGATTAGTCCG | 3.96 | 4.21 | 4 | 0.0917 | 4.07 | 2.69 | 0.262 | 0.916 |
| TTACCAAGGTGAAAGGTCGTTGGTGCACGCCTTG | 2.87 | 4.49 | 1.81 | 0.82 | 6.07 | 3.48 | 0.937 | 1.86 |
| CCTTACGGGTCACTGACATGTTATAGCATTTGGA | 3.05 | 4.89 | 4.58 | 2.2 | 5.13 | 2.61 | 0.312 | 1 |
| TGTCAAAGTTCAAGGGTAACGTAAGTATCCACAC | 3.92 | 5.81 | 6.14 | 3.72 | 5.45 | 2.89 | 0.138 | 3.21 |
| TCTAGCAGGCCGGAGGGTCACTCAAGAGGTACGG | 2.33 | 2.01 | 1.52 | 0.00965 | 2.13 | 1.44 | -0.391 | 0.104 |
| CCTTACGGGTCACTGATAGGTTATAGCATTTGGA | 3.34 | 5.65 | 4.89 | 1.85 | 5.48 | 2.74 | 0.24 | 1.17 |
| TCGAGTAGGTTGGTCGGGGCATTCAGCCAACATA | 0.0867 | -0.467 | -0.483 | -0.0758 | -0.429 | 0.33 | 0.0385 | 0.0879 |
| CCGTCTGGGGCAAGGTTACCATAACGCACAGCCA | 1.05 | 1.06 | 1.13 | -0.58 | 0.988 | 1.15 | 0.197 | 0.0669 |
| CGTCCAAGGTCAGAGAGTTCAGTGAATGCCGAGT | 4.39 | 5.25 | 6.4 | 3.78 | 4.59 | 3.62 | 2 | 7.94 |
| CCTTACGGGTCAAGGTTAAAGCACGGGTGGTACG | 3.57 | 5.08 | 4.78 | 0.827 | 5.39 | 3.06 | 1.01 | 1.43 |

From the supplement of paper PMC6555819
